Consider 40 compounds from PubChem BioAssay (NCATS).

The structures appear in SMILES notation. Records with an inconclusive call do not appear. Entries that show only a call come without a potency. Values without a mark were called inactive. The source made the active and inactive calls. The call rests on the fitted dose curve; in most records, active means well fitted inhibition curve with a large enough effect; inconclusive means small, poorly fitted or top-dose-only effect; inactive means flat fitted curve, though single readings scatter.

Sequence of Glutathione peroxidase 1 (Homo sapiens) (P07203 whole entry, looked up): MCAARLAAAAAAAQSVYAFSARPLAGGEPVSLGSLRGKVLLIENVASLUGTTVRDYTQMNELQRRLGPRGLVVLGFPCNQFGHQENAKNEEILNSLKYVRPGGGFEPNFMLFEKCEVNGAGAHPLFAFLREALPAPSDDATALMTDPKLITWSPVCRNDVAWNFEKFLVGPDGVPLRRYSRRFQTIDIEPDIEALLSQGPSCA

The target of this assay is Glutathione peroxidase 1 (Homo sapiens) (UniProt P07203). The assay is described as follows: Primary qHTS Assay for Inhibitors of Recombinant Selenoprotein Glutathione Peroxidase 1 (GPX1) (AID 1845191). Further: nearly all actives have a fitted effect of over 65% in size. Particulars: recombinant GPX1, GR-coupled NADPH fluorescence, 15 min; series mostly up to 48.8 µM; activity, negative = inhibition: at the top concentration. A digest of the protocol:
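GR-coupled readout: NADPH consumption tracked by fluorescence, ex 340/em 450 nm, at t=0 and after 15 min at RT. Final mix 10 nM GPX1, 1 mM GSH, 0.5 mM CHP, 0.5 mM NADPH, 100 nM GR, 0.01% BSA, following 30 min enzyme–compound preincubation.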
(In general: In qHTS, concentration-response curves come from the screen itself.)
For `CCOc1ccc(Cc2cc([C@@H]3O[C@H](CO)[C@@H](O)[C@H](O)[C@H]3O)ccc2Cl)cc1`, the Potency result was “inactive”. For the compound `COC(=O)[C@H]1[C@@H](O)[C@@]2(O)c3c(OC)cc(O[C@@H]4O[C@@H]([C@@H](O)CO)CO[C@H]4OC)cc3O[C@@]2(c2ccc(OC)cc2)[C@@H]1c1ccccc1`, the outcome was inactive. `O=C(NCc1ccc(S(=O)(=O)c2cccc(C(F)(F)F)c2)cc1)c1cnc2[nH]ncc2c1`: the “activity, negative = inhibition” value was 1.91%. As for `COC[C@@H](c1ccc(C(F)(F)F)cc1)N1CCN(C2(C)CCN(C(=O)c3c(C)ncnc3C)CC2)C[C@@H]1C`, the Potency result was “inactive”.

`Cc1c(F)cccc1NC(=O)Nc1ccc(Cl)c(S(=O)(=O)[C@H]2CCCNC2)c1O`: the outcome was inactive. As to `Cc1ccc(-c2nc(N)nc3c2nnn3Cc2cccc(CO[C@H]3CCOC3)n2)o1`, the “activity, negative = inhibition” value was -6.18%.

For the compound `CCNC(=O)Nc1ccc(Oc2ncnc(N)c2/C=N/OC)cc1Cl`, the “activity, negative = inhibition” value was -0.764%. Turning to `COc1cccc(-c2c(C)n(Cc3c(F)cccc3C(F)(F)F)c(=O)n(C[C@H](NCCCC(=O)O)c3ccccc3)c2=O)c1F`, the Potency entry is “inactive”. Regarding `C=CC(=O)N1CCC(CNc2ncnc(N)c2-c2ccc(Oc3ccccc3)cc2)CC1`, the result was inactive. In the case of `O=C1CC[C@H](N2Cc3c(OCc4ccc(CN5CCOCC5)cc4)cccc3C2=O)C(=O)N1`, the outcome was inactive. Consider `C[C@@H]1C(=O)OC2[C@H](O)[C@]34[C@H]5C[C@@H](C(C)(C)C)[C@]36[C@@H](OC(=O)[C@@H]6O)O[C@@]4(C(=O)O5)[C@]21O` (stereo not given in full), for which the Potency result is “inactive”.

On to `O=C(Nc1nccs1)C(c1cc(F)ccc1O)N1Cc2ccccc2C1=O` (stereo not given), for which the result was inactive. `C=CC(=O)N1CCC[C@H](n2c(=O)n(-c3ccc(Oc4ccccc4)cc3)c3c(N)ncnc32)C1`: the outcome was inactive. For `COc1cc(C(=O)NC(N)=Nc2ccc(C)c(NC(=O)c3ccc(-c4ccccc4)cc3)c2)cc(OC)c1OC`, the “activity, negative = inhibition” value was 3.57%. On the same count and under the same terms, next, `COC(=O)C1=C(C)NC(c2ncc(F)cc2F)=N[C@H]1c1ccc(F)cc1Cl`: 3.39%; `COc1ccc(COc2ccc(Cc3cnc(N)nc3N)cc2OC)cc1`: -30.8%.

For the compound `CC1(C)C(N(O)C(=O)Nc2ccc(Cl)cc2)N(c2ccc(Cl)cc2)C(=O)N1CC(=O)N/N=C/C=C/c1ccc([N+](=O)[O-])o1` (stereo not given), the result was inactive. For the compound `Cc1cc(-c2cnn3c(NCC4CC(C)(O)C4)cc(Oc4cccnc4)nc23)ccc1C(=O)NC1CC1` (stereo not given), the outcome was “inactive [at 4.49 µM]”.

For the compound `Cn1c(-c2ccccc2C(F)(F)F)nnc1C12CCC(c3noc(C4CC(F)(F)C4)n3)(CC1)CC2`, the result was inactive. The same measure, in the same setting: next, `C[C@]12CC[C@H](O)CC1=CC[C@@H]1[C@@H]2CC[C@]2(C)C(c3cccnc3)=CC[C@@H]12`: “inactive [at 27.7 µM]”; `Cc1cc(C)cc(Oc2ccc(CNC(=O)[C@H](C)N)cc2C)c1`: “inactive”. `Cn1cc(-c2nc(N[C@@H]3CCCC[C@@H]3N)c(F)c3c2C(=O)NC3)cn1`: the outcome was “inactive [at 4.49 µM]”.

For `CC[C@@]1(O)C(=O)OCc2c1cc1n(c2=O)Cc2c-1nc1ccccc1c2CCNC(C)C`, the activity, negative = inhibition was -16.5% [at 4.49 µM]. With `c1ccc(CNCc2ccc(CN3CCCNCCNCCCNCC3)cc2)nc1`, the “activity, negative = inhibition” value was -2.91%. As to `CN1C(=O)N[C@H](Cc2c[nH]c3c(Cl)cccc23)C1=O`, the result was inactive. For the compound `Cc1ccc(NS(=O)(=O)c2ccc3c(c2)C2C=CCC2C(c2ccc(C(=O)O)cc2)N3)cc1C` (stereo not given), the result was inactive.

As for `O=C(Nc1ccccc1)Nc1ccc(-c2ccc(C(=O)[C@@H]3CCC[C@H]3C(=O)O)cc2)cc1`, the “activity, negative = inhibition” value is -8.4%.

On to `CCS(=O)(=O)c1ccc2oc(-c3ccc4ccccc4c3)nc2c1`, for which the result was inactive.

As for `C[C@]12CCC3=C4CCC(=O)C=C4CC[C@H]3[C@@H]1CC[C@@]2(O)CC#N`, the Potency entry is “inactive”. In the case of `CC(C)=CCC[C@](C)(O[C@@H]1O[C@H](CO[C@@H]2O[C@H](CO)[C@@H](O)[C@H](O)[C@H]2O)[C@@H](O)[C@H](O)[C@H]1O)[C@H]1CC[C@]2(C)[C@@H]1[C@H](O)C[C@@H]1[C@@]3(C)CC[C@H](O[C@@H]4O[C@H](CO)[C@@H](O)[C@H](O)[C@H]4O[C@@H]4O[C@H](CO)[C@@H](O)[C@H](O)[C@H]4O)C(C)(C)[C@@H]3CC[C@]12C`, the Potency result is “inactive”. `N=C1S/C(=C\c2ccc(-c3ccc4c(c3)C(=O)NC4=O)o2)C(=O)N1c1ccc(Br)cc1`: the “outcome” value was “inactive [at 27.7 µM]”. Still for that read-out and setting: under `O=C(/C=C\n1cnc(-c2cc(C(F)(F)F)cc(C(F)(F)F)c2)n1)NNc1ccccn1` stands “inactive”; under `C=CC(=O)Nc1cccc(Oc2nc(Nc3ccc(N4CCN(C)CC4)c(F)c3)nc3[nH]ccc23)c1`, “inactive”.

For the compound `O=S(=O)(Nc1ccc(-c2cccnc2)c2cccnc12)c1cccc(C(F)(F)F)c1`, the result was inactive. With `CC(C)n1ncnc1-c1cn2c(n1)-c1ccc(O[C@@H](C)C(N)=O)cc1OCC2`, the “activity, negative = inhibition” value was 2.62%. `COc1ccc2[nH]c3c(c2c1)CCN[C@]31CS[C@@H]2c3c(OC(C)=O)c(C)c4c(c3[C@H](COC1=O)N1[C@@H]2[C@H]2c3c(cc(C)c(OC)c3O)C[C@@H]([C@@H]1O)N2C)OCO4`: the outcome was “inactive [at 9.52 µM]”. Consider `COc1cc([C@@H]2c3cc4c(cc3[C@@H](O[C@@H]3O[C@@H]5CO[C@@H](c6cccs6)O[C@H]5[C@H](O)[C@H]3O)[C@H]3COC(=O)[C@H]23)OCO4)cc(OC)c1O`, for which the outcome was inactive. Same read-out and setting: under `C=C1CCC[C@]2(C)C=C3OC(=O)C(C)=C3C[C@@H]12` stands “inactive”; under `COc1cc(C)[nH]c(=O)c1CN1CCc2c(Cl)cc([C@H](OC)C3COC3)c(Cl)c2C1=O`, “inactive”; under `CC1=NN(c2ccc(C(=O)O)cc2)C(=O)/C1=C/c1ccc(-c2cc(C)c(C)cc2[N+](=O)[O-])o1`, “inactive”.
